For orientation: AC50 means the concentration giving half of the maximal activity seen.

The source made the active and inactive calls. The calls were made as follows: active = hit-call score of the fitted dose curve at least 0.9, where 1 is the maximum; inactive = score below 0.9.

Holding throughout (settings): mRNA level, 48 h; actives raise or lower the signal
Read-out in test [1]: Fatty acid synthase (Homo sapiens) (UniProt P49327)
Put plainly: LTEA_HepaRG_FASN: Life Technologies and Expression Analysis (LTEA) Assay for Fatty Acid Synthase (FASN) using HepaRG (AID 2283448). The essentials:
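Differentiated HepaRG cells in serum-free induction medium exposed 48 h in duplicate to eight half-log concentrations, top 100 uM, 0.5% DMSO. FASN mRNA by qRT-PCR normalised to ACTB, GAPDH, POLR2A; bidirectional fit versus DMSO.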

Read-out in test [2]: Cyclin Dependent Kinase Inhibitor 1A (CDKN1A), CDKN1A (gene 1026)
Put plainly: LTEA_HepaRG_CDKN1A: Life Technologies and Expression Analysis (LTEA) Assay for Cyclin Dependent Kinase Inhibitor 1A (CDKN1A) using HepaRG (AID 2283450). The essentials: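 Gain or loss of CDKN1A transcript is scored by bidirectional fitting against 0.5% DMSO vehicle. Human HepaRG cultures receive chemicals for 48 h across an 8-point series peaking at 100 uM; expression comes from qRT-PCR.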

Read-out in test [3]: Cyclin D1 (CCND1), CCND1 (gene 595)
Put plainly: LTEA_HepaRG_CCND1: Life Technologies and Expression Analysis (LTEA) Assay for Cyclin D1 (CCND1) using HepaRG (AID 2283451). An outline of the steps: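 Expression change is measured by qRT-PCR in HepaRG cells after 48 h treatment across eight concentrations topping at 100 uM, with duplicate wells and DMSO (0.5%) serving as baseline for bidirectional fitting.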

Read-out in test [4]: catalase (CAT), CAT (gene 847)
Put plainly: LTEA_HepaRG_CAT: Life Technologies and Expression Analysis (LTEA) Assay for catalase (CAT) using HepaRG (AID 2283452). An outline of the steps:
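HepaRG cells in serum-free induction medium, 0.5% DMSO vehicle, exposed 48 h in duplicate over 8 half-log concentrations from 100 uM. CAT mRNA measured by qRT-PCR, normalized to ACTB, GAPDH, POLR2A; bidirectional fit versus DMSO.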

Read-out in test [5]: flavin-containing dimethylaniline monooxygenases 3 (FMO3), FMO3 (gene 2328)
The test is described as follows: LTEA_HepaRG_FMO3: Life Technologies and Expression Analysis (LTEA) Assay for flavin-containing dimethylaniline monooxygenases 3 (FMO3) using HepaRG (AID 2283453). The essentials: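 Differentiated HepaRG cells in serum-free induction medium, exposed 48 h in duplicate to 8 half-log concentrations up to 100 uM in 0.5% DMSO. FMO3 mRNA by qRT-PCR, normalized to ACTB, GAPDH, POLR2A; bidirectional fit vs DMSO.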

Read-out in test [6]: Cytochrome P450 (CYP1A1), CYP1A1 (gene 1543)
The test is described as follows: LTEA_HepaRG_CYP1A1: Life Technologies and Expression Analysis (LTEA) Assay for Cytochrome P450 (CYP1A1) using HepaRG (AID 2283454). An outline of the steps: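 Using HepaRG cultures with 0.5% DMSO as vehicle, eight-concentration exposures (max 100 uM) lasted 48 h. Transcript levels were measured by TaqMan qRT-PCR and normalized to ACTB, GAPDH and POLR2A.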

Read-out in test [7]: CFLAR gene, CFLAR (gene 8837)
The test is described as follows: LTEA_HepaRG_CFLAR: Life Technologies and Expression Analysis (LTEA) Assay for CFLAR gene using HepaRG (AID 2283455). The essentials: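 Differentiated HepaRG cells in serum-free induction medium were exposed 48 h in duplicate to eight half-log concentrations up to 100 uM in 0.5% DMSO; mRNA measured by TaqMan qRT-PCR, normalized to ACTB, GAPDH, POLR2A; bidirectional fitting versus DMSO.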

Read-out in test [8]: Forkhead box O1 (FOXO1), FOXO1 (gene 2308)
The test is described as follows: LTEA_HepaRG_FOXO1: Life Technologies and Expression Analysis (LTEA) Assay for Forkhead box O1 (FOXO1) using HepaRG (AID 2283456). An outline of the steps: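 Differentiated HepaRG cells, in serum-free induction medium with 0.5% DMSO, exposed 48 h in duplicate to 8-point half-log series from 100 uM. FOXO1 mRNA measured by TaqMan qRT-PCR, normalized to ACTB, GAPDH, POLR2A; bidirectional fit versus DMSO.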

Read-out in test [9]: growth arrest and DNA damage 45 (GADD45A), GADD45A (gene 1647)
Put plainly: LTEA_HepaRG_GADD45A: Life Technologies and Expression Analysis (LTEA) Assay for growth arrest and DNA damage 45 (GADD45A) using HepaRG (AID 2283458). The essentials:
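Differentiated HepaRG cells exposed 48 h in serum-free induction medium to 8 concentrations, top 100 uM in half-log steps, 0.5% DMSO. GADD45A mRNA quantified by qRT-PCR, normalized to ACTB, GAPDH and POLR2A; bidirectional fit versus DMSO.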

Read-out in test [10]: Forkhead box O3 (FOXO3), FOXO3 (gene 2309)
The test is described as follows: LTEA_HepaRG_FOXO3: Life Technologies and Expression Analysis (LTEA) Assay for Forkhead box O3 (FOXO3) using HepaRG (AID 2283459). An outline of the steps:
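Differentiated human HepaRG cells, 48 h post-plating, exposed in duplicate for 48 h in serum-free induction medium; 8-point half-log series from 100 uM in 0.5% DMSO. FOXO3 mRNA by TaqMan qRT-PCR, normalized to ACTB/GAPDH/POLR2A; bidirectional fit versus DMSO.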

Read-out in test [11]: ABC Transporter (ABCB1), ABCB1 (gene 5243)
The test is described as follows: LTEA_HepaRG_ABCB1: Life Technologies and Expression Analysis (LTEA) Assay for ABC Transporter (ABCB1) using HepaRG (AID 2283460). An outline of the steps: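 HepaRG cells exposed in duplicate for 48 h in serum-free induction medium to eight half-log concentrations up to 100 uM in 0.5% DMSO. ABCB1 mRNA quantified by qRT-PCR, normalised to ACTB, GAPDH and POLR2A; fitted bidirectionally versus DMSO.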

Read-out in test [12]: growth arrest and DNA damage 45 (GADD45B), GADD45B (gene 4616)
Put plainly: LTEA_HepaRG_GADD45B: Life Technologies and Expression Analysis (LTEA) Assay for growth arrest and DNA damage 45 (GADD45B) using HepaRG (AID 2283461). The essentials: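 Human HepaRG monolayers receive chemicals for 48 h at eight half-log concentrations, highest 100 uM, in 0.5% DMSO. Expression is measured by TaqMan qRT-PCR and normalized to ACTB, GAPDH and POLR2A.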

Read-out in test [13]: ABC Transporter (ABCC3), ABCC3 (gene 8714)
Put plainly: LTEA_HepaRG_ABCC3: Life Technologies and Expression Analysis (LTEA) Assay for ABC Transporter (ABCC3) using HepaRG (AID 2283462). An outline of the steps:
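Transcriptional change of ABCC3 in HepaRG after 48 h treatment, determined by qRT-PCR normalized to endogenous controls. Concentrations spanned eight half-log steps to 100 uM in 0.5% DMSO.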

Read-out in test [14]: ABC Transporter (ABCB11), ABCB11 (gene 8647)
The test is described as follows: LTEA_HepaRG_ABCB11: Life Technologies and Expression Analysis (LTEA) Assay for ABC Transporter (ABCB11) using HepaRG (AID 2283463). An outline of the steps: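 Differentiated human HepaRG cells in serum-free induction medium, dosed in duplicate for 48 h. Eight-point half-log series from 100 uM in 0.5% DMSO; ABCB11 mRNA by qRT-PCR, normalized to ACTB, GAPDH, POLR2A, fitted bidirectionally versus DMSO.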

Read-out in test [15]: ABC Transporter (ABCC2), ABCC2 (gene 1244)
Put plainly: LTEA_HepaRG_ABCC2: Life Technologies and Expression Analysis (LTEA) Assay for ABC Transporter (ABCC2) using HepaRG (AID 2283464). The essentials:
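After plating and 48 h culture, HepaRG medium is replaced with serum-free induction medium and chemicals are added (8 concentrations, max 100 uM, 0.5% DMSO) for 48 h. Total RNA then undergoes qRT-PCR for ABCC2 with housekeeping normalization.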

Read-out in test [16]: Broad substrate specificity ATP-binding cassette transporter ABCG2 (Homo sapiens) (UniProt Q9UNQ0)
Put plainly: LTEA_HepaRG_ABCG2: Life Technologies and Expression Analysis (LTEA) Assay for ABC Transporter (ABCG2) using HepaRG (AID 2283465). The essentials:
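Differentiated HepaRG cells were exposed for 48 h in serum-free induction medium to 8 half-log concentrations, top 100 uM, in 0.5% DMSO. ABCG2 mRNA was measured by qRT-PCR, normalized to ACTB, GAPDH and POLR2A, with bidirectional fitting versus DMSO.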

Read-out in test [17]: ATP-citrate lyase (ACLY), ACLY (gene 47)
Put plainly: LTEA_HepaRG_ACLY: Life Technologies and Expression Analysis (LTEA) Assay for ATP-citrate lyase (ACLY) using HepaRG (AID 2283466). An outline of the steps: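 Differentiated HepaRG cells exposed 48 h in serum-free induction medium to eight half-log concentrations up to 100 uM in 0.5% DMSO, duplicates. Transcript measured by Fluidigm TaqMan qRT-PCR, normalized to ACTB, GAPDH, POLR2A; bidirectional fit versus DMSO.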

Read-out in test [18]: Peroxisomal acyl-coenzyme A oxidase 1 (ACOX1) gene, ACOX1 (gene 51)
The test is described as follows: LTEA_HepaRG_ACOX1: Life Technologies and Expression Analysis (LTEA) Assay for Peroxisomal acyl-coenzyme A oxidase 1 (ACOX1) gene using HepaRG (AID 2283467). An outline of the steps: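 HepaRG cells, plated 48 h then switched to serum-free induction medium, were exposed in duplicate for 48 h to 8-point half-log concentrations up to 100 uM in 0.5% DMSO. ACOX1 mRNA was measured by qRT-PCR, normalized to ACTB/GAPDH/POLR2A, and fitted bidirectionally versus DMSO.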

Read-out in test [19]: Alkaline Phosphatase, Placental (ALPP) gene, ALPP (gene 250)
The test is described as follows: LTEA_HepaRG_ALPP: Life Technologies and Expression Analysis (LTEA) Assay for Alkaline Phosphatase, Placental (ALPP) gene using HepaRG (AID 2283468). The essentials: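 Using human liver HepaRG cells, chemicals are tested in duplicate over 48 h at half-log concentrations topping at 100 uM; phenobarbital 1 mM serves as induction control. ALPP mRNA change by qRT-PCR, bidirectional fit against vehicle.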

Read-out in test [20]: Bcl-2 (BAD) gene, BAD (gene 572)
Put plainly: LTEA_HepaRG_BAD: Life Technologies and Expression Analysis (LTEA) Assay for Bcl-2 (BAD) gene using HepaRG (AID 2283469). The essentials:
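Differentiated HepaRG cells were exposed in duplicate in 0.5% DMSO for 48 h to eight-point half-log concentrations up to 100 uM. BAD mRNA was measured by Fluidigm TaqMan qRT-PCR, normalized to ACTB, GAPDH and POLR2A, and fitted bidirectionally against DMSO.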

Chain of Broad substrate specificity ATP-binding cassette transporter ABCG2 (Homo sapiens) (Q9UNQ0 whole entry, looked up): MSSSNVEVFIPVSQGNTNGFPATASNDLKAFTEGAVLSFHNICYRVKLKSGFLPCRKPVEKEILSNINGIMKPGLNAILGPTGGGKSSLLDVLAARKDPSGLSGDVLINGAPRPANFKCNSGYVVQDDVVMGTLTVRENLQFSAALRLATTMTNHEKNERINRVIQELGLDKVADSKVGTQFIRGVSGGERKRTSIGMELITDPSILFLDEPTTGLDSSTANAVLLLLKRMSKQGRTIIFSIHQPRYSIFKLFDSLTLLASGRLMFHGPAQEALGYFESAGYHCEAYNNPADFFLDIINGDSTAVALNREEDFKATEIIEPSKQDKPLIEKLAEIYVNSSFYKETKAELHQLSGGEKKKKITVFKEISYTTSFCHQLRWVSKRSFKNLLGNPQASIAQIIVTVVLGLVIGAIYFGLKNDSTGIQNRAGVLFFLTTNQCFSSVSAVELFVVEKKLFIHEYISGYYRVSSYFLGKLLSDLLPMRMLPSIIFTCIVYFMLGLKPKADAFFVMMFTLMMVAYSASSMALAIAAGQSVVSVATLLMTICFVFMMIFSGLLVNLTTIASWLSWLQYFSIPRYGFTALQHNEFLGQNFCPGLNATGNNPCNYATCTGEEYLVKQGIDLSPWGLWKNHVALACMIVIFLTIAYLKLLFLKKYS
Chain of Fatty acid synthase (Homo sapiens) (P49327 whole entry, looked up): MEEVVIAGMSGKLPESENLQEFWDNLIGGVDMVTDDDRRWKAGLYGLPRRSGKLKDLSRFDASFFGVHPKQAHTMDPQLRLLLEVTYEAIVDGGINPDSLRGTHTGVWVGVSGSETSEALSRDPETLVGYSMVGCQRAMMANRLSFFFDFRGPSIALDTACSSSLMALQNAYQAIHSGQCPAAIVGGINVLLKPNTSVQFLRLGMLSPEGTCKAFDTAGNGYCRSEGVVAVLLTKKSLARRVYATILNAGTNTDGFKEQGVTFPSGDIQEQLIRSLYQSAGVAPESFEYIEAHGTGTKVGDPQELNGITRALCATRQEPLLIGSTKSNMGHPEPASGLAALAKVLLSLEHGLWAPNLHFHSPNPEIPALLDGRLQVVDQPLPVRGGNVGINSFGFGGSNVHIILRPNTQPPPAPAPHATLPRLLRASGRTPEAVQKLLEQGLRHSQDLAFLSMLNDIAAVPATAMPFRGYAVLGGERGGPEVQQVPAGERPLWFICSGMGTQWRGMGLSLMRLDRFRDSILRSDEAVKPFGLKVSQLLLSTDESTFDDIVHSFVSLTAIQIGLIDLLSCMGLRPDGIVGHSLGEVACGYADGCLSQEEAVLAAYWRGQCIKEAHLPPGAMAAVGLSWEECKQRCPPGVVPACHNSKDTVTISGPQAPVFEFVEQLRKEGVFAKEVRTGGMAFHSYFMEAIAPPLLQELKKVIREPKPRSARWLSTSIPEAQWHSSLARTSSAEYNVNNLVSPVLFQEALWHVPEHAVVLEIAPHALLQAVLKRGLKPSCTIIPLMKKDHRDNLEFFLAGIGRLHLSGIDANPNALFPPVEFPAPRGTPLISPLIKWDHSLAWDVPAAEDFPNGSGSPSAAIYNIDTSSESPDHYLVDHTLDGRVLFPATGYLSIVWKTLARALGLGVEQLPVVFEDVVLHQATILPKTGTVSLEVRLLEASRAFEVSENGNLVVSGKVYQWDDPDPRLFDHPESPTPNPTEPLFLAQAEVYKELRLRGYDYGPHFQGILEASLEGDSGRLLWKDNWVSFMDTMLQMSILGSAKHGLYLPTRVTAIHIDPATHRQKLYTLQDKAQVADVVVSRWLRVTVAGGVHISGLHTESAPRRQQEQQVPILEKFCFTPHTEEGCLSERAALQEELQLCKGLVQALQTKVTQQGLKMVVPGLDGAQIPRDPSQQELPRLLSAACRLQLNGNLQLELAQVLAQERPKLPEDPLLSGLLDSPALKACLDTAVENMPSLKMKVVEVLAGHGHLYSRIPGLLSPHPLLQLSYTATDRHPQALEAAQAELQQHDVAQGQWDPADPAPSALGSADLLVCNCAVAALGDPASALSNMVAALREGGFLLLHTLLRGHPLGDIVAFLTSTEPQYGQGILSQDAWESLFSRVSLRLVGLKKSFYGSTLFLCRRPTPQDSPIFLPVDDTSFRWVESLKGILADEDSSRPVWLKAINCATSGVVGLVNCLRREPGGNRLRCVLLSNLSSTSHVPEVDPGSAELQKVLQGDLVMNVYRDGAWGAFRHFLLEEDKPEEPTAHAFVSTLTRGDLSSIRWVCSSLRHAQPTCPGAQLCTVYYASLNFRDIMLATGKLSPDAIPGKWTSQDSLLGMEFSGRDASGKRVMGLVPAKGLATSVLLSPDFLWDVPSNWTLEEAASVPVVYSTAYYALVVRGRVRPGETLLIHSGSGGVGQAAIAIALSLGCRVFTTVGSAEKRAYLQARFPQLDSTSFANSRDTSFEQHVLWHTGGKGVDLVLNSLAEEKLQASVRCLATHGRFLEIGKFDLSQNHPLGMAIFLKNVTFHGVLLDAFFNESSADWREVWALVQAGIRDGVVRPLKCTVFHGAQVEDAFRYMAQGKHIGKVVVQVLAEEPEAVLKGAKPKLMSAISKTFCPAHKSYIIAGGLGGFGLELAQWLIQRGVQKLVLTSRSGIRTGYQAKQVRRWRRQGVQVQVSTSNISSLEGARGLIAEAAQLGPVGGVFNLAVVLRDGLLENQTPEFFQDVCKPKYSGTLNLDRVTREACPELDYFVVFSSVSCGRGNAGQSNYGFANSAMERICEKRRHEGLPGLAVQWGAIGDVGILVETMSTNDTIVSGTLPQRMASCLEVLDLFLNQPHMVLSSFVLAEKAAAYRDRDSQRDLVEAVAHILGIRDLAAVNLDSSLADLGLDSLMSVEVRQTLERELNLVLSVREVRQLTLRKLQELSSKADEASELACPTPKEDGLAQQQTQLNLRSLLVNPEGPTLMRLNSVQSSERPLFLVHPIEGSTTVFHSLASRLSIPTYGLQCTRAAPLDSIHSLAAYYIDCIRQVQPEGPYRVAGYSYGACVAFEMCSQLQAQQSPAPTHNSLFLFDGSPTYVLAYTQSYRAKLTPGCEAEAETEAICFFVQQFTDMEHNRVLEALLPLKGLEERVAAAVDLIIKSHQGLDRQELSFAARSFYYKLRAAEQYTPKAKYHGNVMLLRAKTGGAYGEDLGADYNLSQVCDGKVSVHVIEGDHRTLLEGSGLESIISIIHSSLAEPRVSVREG

As for `O=C(CCl)c1ccccc1`, the outcome in [1], in [2], in test [3], in test [4], in test [5] and in test [6] was inactive. Also, the molecule was classed as inactive in [7], in test [8], in test [9], in [10], in test [11] and in test [12]. The outcome in [13], in test [14], in test [15], in [16], in test [17] and in test [18] was inactive. Moreover, the outcome in test [19] and in test [20] was inactive.
As to `O=[N+]([O-])c1ccc(Cl)cc1`, the call in test [1], in [2], in test [3], in [4], in test [5] and in test [7] was inactive. The outcome in [8], in [9], in test [10], in test [11], in test [12] and in [13] was inactive. The call in test [14], in [15], in [16], in test [17], in test [18] and in test [19] was inactive. For the same molecule, the molecule was classed as inactive in test [20]. Also, the AC50 in test [6] is 37.8 µM (active).

The values are drawn from PubChem BioAssay (EPA / NIEHS).
